The full list was thinned out, with hits kept by preference.
Anesthetic bind: qHTS Assay for Identification of Novel General Anesthetics. Ferritin light chain (Equus caballus), P02791. apoferritin/1-aminoanthracene competitive binding, fluorescence. Potency, µM (series often up to 77.5 µM), for inactives: at the highest dose activity change, negative = displacement, usual class: inhibitors. 350,000 compounds, 0.074% hits; also: potency is read from the fitted curve at half-maximal effect; % is scaled to controls: 0 for no effect and ±100 for the full control effect; nearly all actives have a fitted effect of over 20% in size
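Steps: apoferritin (10 uM) was premixed with half-saturated 1-AMA in PBS, compounds were pin-transferred, plates stood 10 min at room temperature, fluorescence was read at 380/535 nm, and curves were fitted with a Hill equation.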
GRP78 ERSR act: qHTS for Inducers of the Endoplasmic Reticulum Stress Response (ERSR) in Human Glioma: qHTS; U87-MG GRP78 promoter luciferase reporter, 16 h; Potency, µM, for the others: at the top dose activation, actives largely listed as activators; 420,000 compounds, 0.02% hits; AID 602332, 2012; also: potency is read from the fitted curve at half-maximal effect; series mostly up to about 76 µM; % of control where 0% means no effect; nearly all actives have a fitted effect of over 35% in size
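Stably transfected U87-MG glioma cells carrying a GRP78-based luciferase sensor; 16 h compound incubation. Luminescence end-point read 10 min after Bright-Glo addition at room temperature.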
CBFb RUNX1 block: qHTS Assay for Compounds Blocking the Interaction Between CBF-beta and RUNX1 for the Treatment of Acute Myeloid Leukemia; AlphaScreen CBFb-His/RUNX1-biotin binding, biochemical; Potency, µM (series often up to 59.8 µM), for inactives: at the top dose activity, negative = inhibition, actives largely listed as inhibitors; 230,000 tested, under 10 active; also: % of control where 0% means no effect
Target sequence (Q01196 whole entry, looked up): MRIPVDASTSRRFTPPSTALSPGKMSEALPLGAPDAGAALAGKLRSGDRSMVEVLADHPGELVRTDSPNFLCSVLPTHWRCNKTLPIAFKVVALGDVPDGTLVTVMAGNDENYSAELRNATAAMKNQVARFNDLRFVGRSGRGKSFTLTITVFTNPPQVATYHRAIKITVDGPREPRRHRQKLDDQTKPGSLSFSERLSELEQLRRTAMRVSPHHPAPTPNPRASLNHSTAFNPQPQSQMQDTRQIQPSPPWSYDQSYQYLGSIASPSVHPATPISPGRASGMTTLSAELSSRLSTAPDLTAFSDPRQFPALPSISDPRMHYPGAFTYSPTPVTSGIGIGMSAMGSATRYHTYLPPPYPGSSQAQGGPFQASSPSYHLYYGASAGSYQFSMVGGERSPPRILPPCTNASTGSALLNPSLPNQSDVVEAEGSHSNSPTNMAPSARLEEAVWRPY
Target sequence (Q13951 whole entry, looked up): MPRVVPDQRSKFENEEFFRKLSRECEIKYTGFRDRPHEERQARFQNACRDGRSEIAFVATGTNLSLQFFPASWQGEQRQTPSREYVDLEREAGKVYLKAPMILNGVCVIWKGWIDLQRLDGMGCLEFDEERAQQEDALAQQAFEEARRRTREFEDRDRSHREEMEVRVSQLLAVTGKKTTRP
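CBF-beta (His) and RUNX1 (biotin), 30 nM each; 20 min preassociation; + compound, 15 min; + beads 50 ng each (Ni, streptavidin), 90 min; RT; AlphaScreen read.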
N370S GC mod: qHTS Assay for Inhibitors and Activators of N370S glucocerebrosidase as a Potential Chaperone Treatment of Gaucher Disease; Potency, µM (highest dose often 59.4 µM), without a hit: at the highest dose activity change, negative = inhibition, usual class: inhibitors; 330,000 compounds, 0.092% hits; N370S GC spleen homogenate, 4MU-glucoside fluorescence; AID 2101, 2009;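 also: potency is read from the fitted curve at half-maximal effect; 0% = full enzyme activity and -100% = no enzyme basal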
a7 integrin act: qHTS for Activators of Integrin-Mediated Alleviation for Muscular Dystrophy; 350,000 compounds, 0.064% hits; alpha7betagal myoblasts, beta-gal FDG fluorescence, 48 h; AID 624291, 2012; Potency, µM (series often up to 38.3 µM), for inactives: at the highest dose activation, hits mostly activators;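 also: potency is read from the fitted curve at half-maximal effect; 100% = response of the positive control SU9516; nearly all actives have a fitted effect of over 60% in size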
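alpha7betagal+/- myoblasts (passage 13, 250/well) treated 48 h at 37C with compounds at 1:260 dilution of DMSO stock. Lysed, then beta-galactosidase activity read as FDG fluorescence (ex 480/em 540) after 30 min, with pre-read for autofluorescence.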
ClpP mod: qHTS Assay for Activators of ClpP; ATP-dependent Clp protease proteolytic subunit (Bacillus subtilis (strain 168)), P80244; Potency, µM (series often up to 57.5 µM), for the others: at the highest dose activity change, negative = active; 340,000 compounds, 1.9% hits; purified B. subtilis ClpP, FRET peptide cleavage, 20 min; active = well fitted falling curve with a large enough effect; inconclusive = small, poorly fitted or top-dose-only effect; inactive = no such curve, though single readings can be large or run the other way; also: potency is read from the fitted curve at half-maximal effect; the source files actives as falling curves though it sought activators and does not explain the sign; nearly all actives have a fitted effect of over 65% in size
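ClpP 10 microg/mL final, pH 8 Tris/KCl buffer with BSA, glycerol, Tween-20; compound pinned in; FRET-FV substrate; RT 20 min; Ex320/Em430; ΔFRET vs ADEP 5.8 microM, DMSO, no enzyme.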
* marks the source's active call; other numbers are inactive results; ? = inconclusive; . = no result shown; [ ] = another dose, or the depositor's remark. Unless noted, calls follow the shape of the dose curve; as a rule, active = well fitted curve in the direction sought with a large enough effect; inconclusive = small, poorly fitted or top-dose-only effect, or another doubt; inactive = no such curve, though single readings can be large; an effect the other way counts as inactive or inconclusive.

SMILES | Anesthetic bind | GRP78 ERSR act | CBFb RUNX1 block | N370S GC mod | a7 integrin act | ClpP mod
CC(=O)CCSc1nnc(-c2cccc(S(=O)(=O)N3CCOCC3)c2)o1 | . | -2.9% | . | -4.9% | -39.9% | 3.4%
COc1cc(NC(=O)c2cc(Cl)ccc2Cl)ccc1-c1cc2ccccc2oc1=O | 2.3% | -4.9% | -1.4% | 4.7%[12.8 µM] | -12.0% | 28.2µM*
Cc1ccc(Nc2c(-c3c[nH]c4ccccc34)nc3cc(C)ccn23)cc1 | -12.0% | 2.6% | . | . | . | 28.2µM*
Cc1ccc(Nc2c(-c3ccco3)nc3ccc(C)cn23)cc1 | 13.9% | -3.0% | . | . | . | 6.31µM*
CCCCCNC(=O)C(c1cc2ccccc2o1)n1c(=O)c(-c2cc3ccccc3[nH]2)nc2ccccc21 (stereo not drawn) | . | . | . | . | . | 2.9%
O=[N+]([O-])c1ccc(N2CCN(c3ccccc3)CC2)nc1 | 3.2% | 0.7% | . | -7.5% | 20.2% | .
CCCSc1ccc2nc(-c3ccccc3)cn2c1 | -10.0% | -14.3% | 2.2% | -2.5% | 28.4% | 22.4µM*
COc1ccc(-c2nc(CS(=O)CC(=O)NCCCN3CC(C)CC(C)C3)c(C)o2)cc1OC (stereo not drawn) | -18.5% | -2.3% | -3.9% | -0.6% | 4.7%[7.66 µM] | 28.2µM*
CC(C)(C)C(=O)NC(=S)NNC(=O)C(c1ccccc1)c1ccccc1 | -11.5% | 22.4µM* | -7.9% | -1.5% | 13.1% | 1.4%
CCN(CC)CCCNc1cc2n(c(=O)n1)CCc1cc(OC)c(OC)cc1-2 | 0.8% | -3.2% | 7.6% | 4.6% | 7.6% | 25.1µM*
CC(O)(COc1ccccc1)c1ccc2c(c1)CN(C/C=C/c1ccco1)CCO2 (stereo not drawn) | . | 9.5% | . | . | . | .
COc1ccc(C(=O)Nc2sc3c(c2C(N)=O)CCCC3)cc1OC | 196.7% | 5.4% | 14.7% | 7.1% | . | .
COc1ccccc1NC(=S)N(CCCN1CCOCC1)Cc1cn(C)c2ccccc12 | -10.8% | -5.0% | -5.6% | ? | -0.2% | -2.0%
C#CCOCCOCCOCCNc1nc(N2CCN(C(=O)CCCCCCCCCCNC(=O)Cn3cc(C[C@@H](C)O)nn3)CC2)nc(N2CCN(C(=O)CCCCCCCCCCNC(=O)[C@H](CCCN=C(N)N)n3cc(C[C@@H](C)CC)nn3)CC2)n1 | . | -8.7% | . | 2.82µM* | -2.1% | 0.3%
C=CCn1c(C)cc(C(=O)COc2ccc(C)nc2[N+](=O)[O-])c1C | -2.7% | -6.9% | -18.4% | 1.1% | 10.3% | 3.98µM*
COc1ccc(-c2ccc(-c3noc(-c4cccc(OC)c4)n3)c(OC)n2)cc1 | -2.1% | -3.8% | 8.1% | 4.6% | 1.2% | 3.16µM*
COc1cc(=O)n2c(c1C(=O)NC(C)c1ccco1)CCN(C(=O)c1ccccc1SC)CC2 (stereo not drawn) | . | -2.2% | . | . | . | .
CC1=C(c2ccc(C)c(C)c2)S(=O)(=O)N(Cc2ccc(C(=O)NCc3ccc(C)cc3)cc2)C1=O | -5.2% | -3.4% | . | . | . | 11.2µM*
O=C(Nc1ncc2c(n1)-c1ccccc1CC2)c1ccc(Cl)cc1 | -21.3% | -0.8% | -5.8% | 7.9% | 13.1% | 28.2µM*
Cc1cc(C(=O)NCc2nc(-c3cccc(NC(=O)c4cc(C)oc4C)c3)oc2C)nc(C)n1 | . | -0.2% | . | . | . | .
O=C1OCC(c2ccccc2)=C1c1ccccc1 | -10.7% | -4.3% | . | -1.6% | -97.3% | 35.5µM*
COc1ccc(N(CC(=O)NCCC(C)C)C(=O)c2snc(C(=O)NC3CCCCC3)c2N)c(OC)c1 | ? | -4.3% | . | 26.5% | 10µM* | .
COc1ccc2c(OC)cc(=O)n(C)c2c1 | -5.3% | -1.5% | 1.3% | -1.4% | 1.7% | -7.8%
CC(=O)c1ccc(NC(=O)CCc2c(C)nc3cc(-c4ccc(Cl)cc4)nn3c2C)cc1 | -7.1% | -8.7% | . | . | . | ?
CCC(COC(=O)Nc1cccc(C)c1)NC(=O)OCC(C)C (stereo not drawn) | -23.9% | 4.2% | 0.6% | -17.2% | -10.1% | 10µM*
SMILES | Anesthetic bind | GRP78 ERSR act | CBFb RUNX1 block | N370S GC mod | a7 integrin act | ClpP mod
CCOC(=O)C(=O)NC12CC3CC(CC(C3)C1)C2 | ? | -5.1% | 2.0% | 28.7% | -5.0% | 2.2%
CC1CCCCN1c1ncnc(N)c1[N+](=O)[O-] (stereo not drawn) | -18.9% | -4.0% | -1.0% | -8.6% | 4.47µM* | .
Fc1cccc2sc(Nc3nnc(-c4ccco4)o3)nc12 | -7.3% | 5.4% | -12.1% | 5.3% | -20.2% | 25.1µM*
Cc1cccc(OC(C)C(=O)NCc2ccc(S(N)(=O)=O)cc2)c1 (stereo not drawn) | -6.9% | -3.0% | 4.0% | 3.0% | 27.3% | 3.16µM*
COc1cccc(-c2ccc(O)c(CNC(c3ccccc3)c3ccc(Cl)cc3)c2)n1 (stereo not drawn) | . | -3.6% | . | . | . | .
Cc1ccccc1/C=C1\OC(=O)c2ccccc21 | -13.5% | 8.7% | 16.7% | 5.0% | 5.2% | 28.2µM*
CCc1ccc(S(=O)(=O)c2nnn3c2nc(N2CCCC2)c2sccc23)cc1 | ? | -4.1% | . | . | . | ?
O=C(CC1C(=O)NCCN1Cc1ccc(F)cc1)NC1CCCCCCC1 (stereo not drawn) | 15.8µM* | -4.0% | . | 0.9% | -13.7% | -7.4%
CCOc1nc(-c2ccccc2)ccc1-c1noc(COc2ccccc2)n1 | -16.9% | -5.8% | 27.3% | 20.8% | -8.8% | ?
Clc1ccc2c(ccc[n+]2CCC2CCCCC2)c1 | . | -3.7% | . | . | . | -19.1%
CC(C)(C)OC(=O)NS(=O)(=O)NOCc1ccccc1 | . | -3.4% | . | . | . | 1.7%
Cc1ccc(C2NC(=O)c3c(sc4c3CCN(C)C4)N2)s1 (stereo not drawn) | 97.3% | 3.8% | ? | ? | 1.9% | 25.1µM*
CCCCCCCCCCCCCCOc1ccc(C(=O)O)o1 | ? | -7.7% | 5.3% | -4.8% | . | .
Cc1cnc(CNc2ccnc(-c3ccccc3C(F)(F)F)n2)cn1 | . | -5.6% | . | -15.3% | . | .
COc1cc2c(cc1NC(=S)Nc1cccc3ccccc13)oc1ccccc12 | -21.9% | 1.4% | ? | -7.0% | -1.1% | 10µM*
Cc1cccn2c(N)c(-c3ccccc3)nc12 | 53.0% | 2.0% | -6.1% | -13.2%[2.35 µM] | 7.8% | 15.8µM*
COc1ccc2oc(C(=O)OC(C)C(=O)N3CCC(C)CC3)c(C)c2c1 (stereo not drawn) | . | 1.2% | . | . | 1.4% | 25.1µM*
CC(C)Sc1nc2sc3c(c2c2nnc(SCC(=O)NCc4ccco4)n12)CCCC3 | -2.4% | 1.3% | 3.5% | 5.6% | -14.2% | 31.6µM*
CSc1nc2nccc(-c3ccc(Oc4ccccc4)cc3)n2n1 | ? | 2.8% | 9.9% | 3.6% | 6.5% | 28.2µM*
Cc1c(CC=C(Cl)Cl)c(=O)[nH]c2c(C)cccc12 | -5.2% | -3.2% | -1.1% | 8.8% | -6.1% | .
